Screening data deposited in PubChem BioAssay by National Center for Advancing Translational Sciences (NCATS).
Nrf2 activator: qHTS of Nrf2 Activators; Potency, µM (top dose mostly 46.1 µM), for inactives: at the top dose activation, usual class: activators; AREc32 ARE-luciferase reporter (MCF7-derived line), luminescence, 24 h; hit rate 0.31% among 410,000; note: potency is the fitted concentration of half-maximal effect; % of control where 0% means no effect; nearly all actives have a fitted effect of over 65% in size
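For detection, Steady-Glo was added and plates sat 30 min at RT; before that, AREc32_Fluc cells grown overnight in OPTI-MEM/5% FBS had been treated with 23 nL compound for 24 hr at 37 deg C.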
A549 tox-1: Nrf2 qHTS screen for inhibitors: counterscreen for cytotoxicity; A549 ARE-Fluc cells, CellTiter-Fluor viability, 18-24 h; Potency, µM (titrated, usually from 46 µM), for the others: top-dose activity change, negative = cytotoxicity, actives largely listed as inhibitors; hit rate 0.16% among 390,000; note: potency is the fitted concentration of half-maximal effect; % is set by controls: 0 for no effect and ±100 for the full control effect
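A549 ARE_Fluc cells in 5% FBS OPTI-MEM were exposed to compounds in concentration-response for 18-24 h at 37 deg C. Viability was read by CellTiter-Fluor fluorescence (Ex 405/Em 525) after 30 min, before the luciferase read.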
Nrf2 block: Nrf2 qHTS screen for inhibitors; Potency, µM (highest dose often 46 µM), without a hit: at the highest dose activity change, negative = inhibition, most hits filed as inhibitors; hit rate 2.1% among 360,000; AID 504444, 2011; A549 ARE-Fluc reporter, luciferase luminescence, 18-24 h; note: potency is the fitted concentration of half-maximal effect; % is set by controls: 0 for no effect and ±100 for the full control effect; nearly all actives have a fitted effect of over 60% in size
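Reporter: ARE-Fluc in A549. Exposure: 18-24 h, 37 °C, 5% CO2, 5% FBS OPTI-MEM. Readouts: fluorescent cytotoxicity (CellTiter-Fluor), then luminescent Nrf2 signal after BugLite.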
Mito fusion act: qHTS Assay for Small Molecule Inhibitors of Mitochondrial Division or Activators of Mitochondrial Fusion. hit rate 0.23% among 320,000. Potency, µM (highest dose often 46.1 µM), without a hit: at the top dose growth rescue (activation), hits mostly activators. S. cerevisiae fusion-defective mutant growth rescue, CellTiterGlo 48 h. AID 485298, 2010; note: potency is the fitted concentration of half-maximal effect; % of control where 0% means no effect; nearly all actives have a fitted effect of over 45% in size
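Temperature-sensitive fusion-defective S. cerevisiae (e.g. fzo1-1, mgm1-5) were grown with compound in YPEG medium (3% ethanol, 3% glycerol) for 48 hours at 37C. Growth rescue was measured as viability by CellTiterGlo luminescence after 10 minutes at ambient.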
GRP78 ERSR act: qHTS for Inducers of the Endoplasmic Reticulum Stress Response (ERSR) in Human Glioma: qHTS; U87-MG GRP78 promoter luciferase reporter, 16 h; Potency, µM, without a hit: at the highest dose activation, hits mostly activators; hit rate 0.02% among 420,000; AID 602332, 2012; note: potency is the fitted concentration of half-maximal effect; series mostly up to about 76 µM; % of control where 0% means no effect; nearly all actives have a fitted effect of over 35% in size
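Stably transfected U87-MG glioma cells carrying a GRP78-based luciferase sensor; 16 h compound incubation. Luminescence end-point read 10 min after Bright-Glo addition at room temperature.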
miR-21 act: qHTS Assay for Modulators of miRNAs and/orActivators of miR-21; HeLa miR-21 FLuc reporter, luciferase, 48 h; Potency, µM (highest dose often 38.3 µM), without a hit: at the top dose activity change, positive = activation, actives largely listed as activators; 340,000 tested, under 10 active; AID 2288, 2010;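 note: % of control where 0% means no effect; miR-21 action dims this reporter so a rising signal means less miR-21 action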
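HeLa cells stably expressing CMV-driven firefly luciferase with a downstream miR-21 binding sequence, endogenously expressing miR-21, were treated with titrations (up to about 40uM final) for 48 hours at 37 degree Celsius. Luciferase luminescence was read after lysis.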
FLuc counter 3: Nrf2 qHTS screen for inhibitors: Purified Fluc Biochemical Counterscreen for Hit Validation; shares compounds with Nrf2 block; purified firefly luciferase, luminescence inhibition; Potency, µM (top dose mostly 57.5 µM), for the others: top-dose activity change, negative = inhibition, hits mostly inhibitors; hit rate 4% among 1,400; AID 720522, 2013; note: potency is the fitted concentration of half-maximal effect; % is set by controls: 0 for no effect and ±100 for the full control effect; nearly all actives have a fitted effect of over 65% in size
Target sequence (P08659 whole entry, looked up): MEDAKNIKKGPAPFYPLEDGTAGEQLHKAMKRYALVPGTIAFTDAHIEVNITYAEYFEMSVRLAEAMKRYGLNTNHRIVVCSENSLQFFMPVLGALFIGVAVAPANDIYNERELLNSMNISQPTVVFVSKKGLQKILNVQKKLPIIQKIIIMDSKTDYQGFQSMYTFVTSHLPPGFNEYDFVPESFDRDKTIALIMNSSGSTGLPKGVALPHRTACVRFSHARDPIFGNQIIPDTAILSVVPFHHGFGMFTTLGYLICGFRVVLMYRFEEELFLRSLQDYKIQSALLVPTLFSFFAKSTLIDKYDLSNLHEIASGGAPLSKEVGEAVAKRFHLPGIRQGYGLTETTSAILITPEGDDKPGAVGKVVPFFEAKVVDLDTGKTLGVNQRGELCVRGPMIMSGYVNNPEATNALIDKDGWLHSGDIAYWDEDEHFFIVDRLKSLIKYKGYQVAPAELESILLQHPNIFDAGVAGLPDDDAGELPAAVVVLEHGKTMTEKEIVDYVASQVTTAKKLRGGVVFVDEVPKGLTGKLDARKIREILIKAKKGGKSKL
A549 tox-2: Nrf2 qHTS screen for inhibitors: A549 ARE-Fluc Cytotoxicity Counterscreen for Hit Validation. A549 ARE-Fluc cells, cytotoxicity counterscreen. AID 720523, 2013. hit rate 2% among 1,400. shares compounds with Nrf2 block. Potency, µM (titrated, usually from 46.1 µM), without a hit: at the highest dose activity change, negative = cytotoxicity, most hits filed as inhibitors;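 note: potency is the fitted concentration of half-maximal effect; cells exposed to compounds for 18 to 24 hours; % is set by controls: 0 for no effect and ±100 for the full control effect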
ARE-Fluc inh: Nrf2 qHTS screen for inhibitors: Nrf2 A549 ARE-Fluc Confirmation Assay for Hit Validation. Potency, µM (series often up to 46.1 µM), for inactives: at the top dose activity change, negative = inhibition, hits mostly inhibitors. hit rate 74% among 1,400. A549 ARE-firefly luciferase reporter, luminescence. shares compounds with Nrf2 block; note: potency is the fitted concentration of half-maximal effect; % is set by controls: 0 for no effect and ±100 for the full control effect; nearly all actives have a fitted effect of over 65% in size
Active calls of the source: *; ? = inconclusive; nt = no result shown; [ ] = dose if it differs, or a comment. Rows were chosen to be rich in hits. Some 2.3% of all compounds tested hit in one or more screens of this group. Calls come from the whole dose curve; as a rule, active = well fitted curve in the direction sought with a large enough effect; inconclusive = small, poorly fitted or top-dose-only effect, or another doubt; inactive = no such curve, though single readings can be large; an effect the other way counts as inactive or inconclusive.

SMILES	Nrf2 activator	A549 tox-1	Nrf2 block	Mito fusion act	GRP78 ERSR act	miR-21 act	FLuc counter 3	A549 tox-2	ARE-Fluc inh
O=S(=O)(Nc1ccc(Cc2ccncc2)cc1)c1ccc(Cl)cc1	1%	-16%	9.2µM*	5%	2%	1%	0%	-1%	16µM*
COc1ccc(/C=N\NC(=O)c2ccccc2Br)cc1COc1c(F)c(F)cc(F)c1F	2%	?	5.2µM*	10%	-5%	15%	1%	-7%	?
CN(CCOc1ccc(Cl)cc1)C(=O)c1cccc(S(=O)(=O)N2CCN(c3ccc(F)cc3)CC2)c1	2%	-19%	4.1µM*	nt	-8%	nt	-1%	-15%	4.1µM*
CC1(C)CC(=O)C([C@H]2C3=C(CC(C)(C)CC3=O)Oc3ccccc32)C(=O)C1	nt	nt	nt	nt	-3%	nt	nt	nt	nt
CCN(C(=O)CSc1nc2ccccc2n1CC(=O)Nc1ccc(F)cc1F)c1ccccc1	3%	1%	nt	nt	-4%	?	nt	nt	nt
Nc1cc(S(=O)(=O)Nc2ccccc2Cl)ccc1N1CCCCC1	0%	-10%	7.3µM*	nt	6%	nt	9.5µM*	-4%	15µM*
COc1ccc(-c2noc(CCCC(=O)Nc3ccc(C(N)=O)cc3)n2)cc1	-3%	-2%	nt	3%	-8%	?	nt	nt	nt
CCN(C(=O)c1ccc(NC(C)=O)cc1)c1ccccc1	-1%	-1%	-18%	3%	-6%	-1%	nt	nt	nt
Cc1ccccc1C(=O)N1CCN(c2ccc(NC(=O)c3ccc4c(c3)OCO4)cc2)CC1	0%	-12%	9.2µM*	-1%	-1%	?	-12%	-4%	7.3µM*
COc1ccc(CCN(C)C(=O)c2cccc(S(=O)(=O)N3CCN(c4ccc(F)cc4)CC3)c2)cc1OC	4%	-11%	7.3µM*	nt	-1%	nt	-1%	-9%	5.2µM*
COc1ccc(C2=NS(=O)(=O)N(C)C(C(=O)N3CCN(C)CC3)=C2)cc1	0%	-16%	8%	-2%	-2%	-1%	nt	nt	nt
O=C(c1cc(-c2cccs2)on1)N1CCN(C(c2ccccc2)c2ccccc2)CC1	0%	-16%	?	1%	-4%	-3%	nt	nt	nt
CN1/C(=C\C(=O)C[n+]2ccc(C(=O)c3ccccc3)cc2)C(C)(C)c2ccccc21	0%	-19%	5.2µM*	2%	-6%	18%	-1%	-17%	5.2µM*
O=C(/C=C/c1ccc(Cl)cc1)N(Cc1ccccc1)c1ccccn1	0%	4%	-7%	-3%	-9%	2%	nt	nt	nt
Cc1cc[n+](CCC2CCCCC2)c2ccccc12	nt	nt	nt	nt	-4%	nt	2%	-10%	?
COc1ccc(CNC(=O)c2cc3c(C)nc4ccccc4c3o2)c(OC)c1	0%	-22%	5.2µM*	-3%	-7%	15%	-2%	-5%	nt
O=C(Nc1ccc(F)cc1)c1cc(S(=O)(=O)N2CCCCC2)cs1	0%	-25%	8.2µM*	6%	-4%	21%	1%	-10%	7.3µM*
C[C@H](NC(=O)c1nc[nH]c1C(=O)NCc1ccccc1)C(=O)OCc1ccccc1	-1%	-2%	19%	-2%	-2%	0%	nt	nt	nt
COc1ccc(-c2nc(CSc3nnc(C)n4c3cc3oc(C)cc34)c(C)o2)cc1OC	0%	0%	0%	nt	-1%	-3%	nt	nt	nt
O=c1cnnc(N/N=C/c2ccccn2)[nH]1	1%	-20%	?	-4%	-7%	25%	0%	-16%	12µM*
Cc1ccc(Cl)cc1-n1c(=O)cc(N2CCN(c3ccc(F)cc3)CC2)[nH]c1=O	-1%	-7%	nt	nt	-4%	1%	nt	nt	nt
CCC(C(=O)OCC(=O)C1(O)CCC2C3CCC4=CC(=O)CCC4(C)C3C(O)CC21C)C(C)C (configuration not stated)	0%	-3%	1.2µM*	nt	-5%	nt	-1%	-29%	nt
COc1ccc(S(=O)(=O)N(C)c2ccc(C(=O)NCCC(C)C)cc2)cc1	2%	0%[1.84 µM]	?	6%	-4%	7%	nt	nt	nt
C[C@H]1CN([C@@H](C)CO)C(=O)c2cccc(NS(=O)(=O)c3ccc(F)cc3)c2O[C@H]1CN(C)Cc1ccc(Cl)c(Cl)c1	-5%	-15%	5.2µM*	nt	-3%	nt	3%	?	18µM*
CSCC[C@H](NC(=O)COc1ccc(Cl)cc1)c1nc2ccccc2[nH]1	5%	1%	-20%	6%	3%	-2%	nt	nt	nt
SMILES	Nrf2 activator	A549 tox-1	Nrf2 block	Mito fusion act	GRP78 ERSR act	miR-21 act	FLuc counter 3	A549 tox-2	ARE-Fluc inh
CC(=O)Nc1ccc(S(=O)(=O)NC2(C(F)(F)F)C(=O)Nc3c2c(=O)[nH]c(=O)n3-c2ccc(C)cc2)cc1 (configuration not stated)	0%	-2%	-13%	nt	-1%	-1%	nt	nt	nt
O=C(Cc1cccs1)Nc1cccc(-c2nnc(-c3ccco3)o2)c1	4%	-4%	-14%	-1%	-3%	-3%	nt	nt	nt
CC12C=CC(=O)C=C1CCC1C2C(O)CC2(C)C1CCC2(O)C(=O)CO (configuration not stated)	-1%	-1%	0.058µM*	nt	-3%	nt	4%	-3%	0.1µM*
O=C(NCc1ccccc1)C1=C[C@@H](c2csc3ccccc23)C[C@@H](OCc2ccc(CO)cc2)O1	0%	?	6.5µM*	0%	0%	?	1%	-26%	18µM*
CCn1c(=O)c2sccc2n2c(CCCC(=O)NC3CCN(Cc4ccccc4)CC3)nnc12	0%	0%	24%	-9%	-1%	1%	nt	nt	nt
N=c1ccn2c(n1)O[C@H]1[C@H](O)[C@@H](CO)O[C@H]12	-1%	-9%	0.18µM*	-5%	-3%	7%	2%	-9%	0.092µM*
